Source: PubChem BioAssay
Jurkat NFkB inh – lowers PMA/ionomycin-induced NF-kB signal in Jurkat cells. PMA/ionomycin-induced NF-kB luciferase reporter, luminescence. inhibition, % at 4 µM. 330,000 compounds, 0.53% hits. AID 435003; in the data active means inhibition above about 50%
Gli-Sufu block – blocks Gli-Sufu signaling in a luciferase reporter. Sufu-KO-LIGHT fibroblasts, Gli luciferase reporter luminescence. inhibition, % at 5 µM. 340,000 compounds, 0.74% hits;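 active means inhibition above about 55%, limit read from the data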
697 NFkB inh – lowers PMA/ionomycin-induced NF-kB signal in 697 B cells. 697 B-cell NF-kB luciferase reporter, 16 h. inhibition, % at 4 µM. 330,000 compounds, 0.33% hits; in the data active means inhibition above about 35%
EBV LMP1 NFkB – Epstein-Barr LMP1 NF-kappaB reporter inhibition | LMP1-induced NF-kappaB luciferase reporter cells, luminescence | inhibition, % at 12.5 µM | 350,000 compounds, 0.69% hits; in the data active means inhibition above about 41%
Shn3 inh set2 – reduces Shn3 3'UTR luciferase signal in osteoblasts | 360,000 compounds, 0.52% hits | Clone20 osteoblast Shn3 3'UTR firefly luciferase, 24 h | inhibition, % at 12.5 µM;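 active means mean inhibition of at least 75% with every replicate also reaching 75%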
MITF TRPM1 inh – inhibitors of MITF-driven TRPM1 promoter in melanoma cells | inhibition, % at 12.5 µM | SK-MEL-5 TRPM1 promoter luciferase, 24 h | 330,000 compounds, 0.83% hits;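 active means mean inhibition across replicates of 60% or more, whatever share of single replicates reaches that level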
697 NFkB conf – inhibitors of the PMA/ionomycin-induced NF-kB reporter in 697 B cells, retest; shares compounds with 697 NFkB inh; 697 B-cell NF-kB luciferase, 16 h; inhibition, % at 4 µM; 2,000 compounds, 35% hits; AID 449746; in the data active means inhibition mostly above about 28%, no sharp cut-off; inactive means mostly below about 22%
Numbers stand for hits; n = inactive; x = no result shown. An excerpt weighted towards active compounds, which were near 2.3% of everything screened.

SMILES	Jurkat NFkB inh	Gli-Sufu block	697 NFkB inh	EBV LMP1 NFkB	Shn3 inh set2	MITF TRPM1 inh	697 NFkB conf
COC(=O)[C@@H]1CC[C@H](C)[C@@H](c2ccc(C)cc2)N1C(=O)c1ccc(/C=N/O[C@@H](C)c2cn([C@H](CO)Cc3ccccc3)nn2)cc1	n	x	52	x	x	x	n
O=C(NCCCN1CCOCC1)c1cccnc1	n	n	n	n	n	n	x
CCc1ccc(C=C2SC(=S)N(CCCC(=O)Nc3ccc(C(=O)O)cc3)C2=O)cc1	x	x	x	x	n	x	x
C[C@@H]1CN([C@@H](C)CO)C(=O)CCCn2cc(nn2)CO[C@H]1CN(C)C(=O)CCCN(C)C	x	x	x	n	n	x	x
O=C1/C(=C2\C(=O)N(Cc3ccc(F)cc3)c3ccccc32)SC(=S)N1CCS(=O)(=O)O	n	n	n	n	n	n	x
CCCCC(=O)Nc1nc2c(OC)ccc(OC)c2s1	n	n	36	n	n	x	n
CCOC(=O)CCc1c(C)c2ccc(OC3CCCCC3=O)c(C)c2oc1=O (stereo not drawn)	n	n	n	n	n	n	x
O=C(COC(=O)COc1ccc2ccccc2c1)Nc1cc(C(F)(F)F)ccc1N1CCOCC1	n	n	n	n	n	n	x
O=C1N[C@@H](Cc2cn(S(=O)(=O)c3ccccc3)c3ccccc23)C(=O)N[C@H]1Cc1ccccc1	n	n	38	n	n	n	n
CCN(CC)c1ccc2c(C)c(Cl)c(=O)oc2c1	n	n	n	n	n	n	x
CN(C)S(=O)(=O)c1ccc(S(=O)(=O)N2CCCC(C(=O)NC3CC3)C2)cc1 (stereo not drawn)	n	n	n	n	n	n	x
CCOC(=O)Cn1c(-c2nonc2NC(=O)c2ccccc2F)nc2ccccc21	n	n	n	n	n	n	n
CC(O)c1cc2c(s1)c1cnn(Cc3ccccc3F)c(=O)c1n2C (stereo not drawn)	n	n	n	n	n	n	x
CCc1ccc(/C=C2\SC(=S)N(CCCC(=O)Nc3ccccn3)C2=O)cc1	n	n	75.7	51.8	n	n	58.2
N#Cc1cc2nc(O)c(O)nc2cc1[N+](=O)[O-]	n	n	n	n	n	n	x
CCn1c(=S)[nH]c2cc(S(=O)(=O)N3CCCCC3)ccc21	n	n	36	n	n	n	30
CCn1c(Oc2ccccc2F)nc2c1c(=O)n(C)c(=O)n2C	n	n	n	n	n	n	x
CCSCCOC(=O)C1=C(C)NC2=C(C(=O)CCC2)C1c1coc2ccccc2c1=O (stereo not drawn)	n	n	36	n	n	n	n
c1ccc(CCCCN2C(Nc3ccccc3)=NC[C@@H]2Cc2ccccc2)cc1	n	n	n	n	n	n	x
CCN(CC)S(=O)(=O)c1ccc(Oc2cccc(C(C)=O)c2)nc1	n	n	n	n	n	n	x
CC(C)CCNC(=O)CCCOc1cc(=O)n(C)c2ccccc12	n	n	52.4	n	n	n	55.3
CN(C)c1ccc(C=C2C=C(c3ccccc3)OC2=O)cc1	x	x	x	n	n	x	x
COC(=O)c1ccc2c(=O)[nH]c(COC(=O)c3c(-c4ccccc4Cl)noc3C)nc2c1	n	n	n	n	n	n	x
COc1cc(/C=N/NC(=O)c2sc3nc(C)cc(C)c3c2N)ccc1O	n	n	43	n	n	n	n
CCOC(=O)C1(Cc2ccc(OC)cc2)CCN(S(C)(=O)=O)CC1	n	n	n	n	n	n	x
SMILES	Jurkat NFkB inh	Gli-Sufu block	697 NFkB inh	EBV LMP1 NFkB	Shn3 inh set2	MITF TRPM1 inh	697 NFkB conf
COc1cc(-c2nc3ccccn3c2NCC2CCCO2)ccc1O (stereo not drawn)	n	n	36	n	n	n	n
CCC(C)N1CCN(S(=O)(=O)c2ccc3ccccc3c2)CC1 (stereo not drawn)	n	n	n	n	n	n	x
COc1ccc(-c2csc3nc(-c4cccnc4)nc(N4CCC(C(N)=O)CC4)c23)cc1OC	n	n	39	n	n	n	26
CCOC(=O)N/N=C/c1ccc(Oc2ccccc2)cc1	x	n	x	n	n	n	x
CC[C@]12c3[nH]c4ccc(Cl)cc4c3CCN1C(=O)[C@@H](CC(=O)NCCCN(C)C)C[C@@H]2C(=O)N1CCN(C(=O)C2CC2)CC1	x	n	n	n	n	n	x
CCOC(=O)N1CCN(C(=O)Nc2ccc3nc(C)c(C)nc3c2)CC1	n	n	37	n	n	n	n
Oc1ccc(N=Nc2ccc3ccccc3c2)cc1	n	n	n	n	n	n	n
C/C(=N\NC(=O)CC1N=C(Cc2ccccc2)NNC1=O)c1ccccc1 (stereo not drawn)	n	n	n	n	n	n	x
NC(=S)n1[nH]c(-c2ccc([N+](=O)[O-])cc2)c(N=Nc2ccccc2[N+](=O)[O-])c1=O	x	n	x	n	n	n	x
CC(C)Cn1c([N+](=O)[O-])nc2c1c(=O)[nH]c(=O)n2C	n	n	37	n	x	n	30
COc1ccc(NS(=O)(=O)c2cc(NC(=O)c3cc(=O)c4ccccc4o3)ccc2OC)cc1	n	n	38	n	n	n	33
CCOC(=O)C1CCN(S(=O)(=O)c2cccc3nonc23)CC1	n	n	n	n	n	n	x
Cc1ccc(S(=O)(=O)N2CCOCC2)cc1C(=O)Nc1cc(Cl)ccc1N1CCOCC1	n	n	n	n	n	n	x
CCS(=O)(=O)N1Cc2ccccc2CC1C(=O)NCCc1c[nH]c2ccccc12 (stereo not drawn)	n	n	n	n	n	n	x
COc1ccccc1/C=C1\SC(=S)N(CC(=O)Nc2nnc(C)s2)C1=O	n	x	71.6	x	x	x	n
COc1ccc(/C=C2/SC(=S)N(CCC(=O)O)C2=O)cc1	n	n	74	n	n	61	75
O=C(Nc1ccc(C(=O)c2ccc(C(=O)O)c(C(=O)O)c2)cc1)c1ccccc1	n	n	n	n	n	n	x
CC1CCN(C(=O)CCCOc2cc(=O)n(C)c3ccccc23)CC1	n	n	38.3	n	n	n	37.5
COc1ccc2nc(C)cc(Sc3nc4ccccc4s3)c2c1	n	n	42	n	n	n	38
NC(=S)Nc1ncc(C(F)(F)F)cc1Cl	n	n	47	n	n	n	n
CC(C)Cn1c(S(=O)(=O)O)nc2ccccc21	n	n	35.2	n	n	n	n
Cn1c(=O)c2c(SCc3ccccn3)nc(C3CC3)nc2n(C)c1=O	n	n	n	n	n	n	x
CC(=O)c1cccc(S(=O)(=O)N2CCN(CCOc3ccccc3)CC2)c1	n	n	n	n	n	n	x
COc1ccccc1/C=C1\SC(=S)N(CCC(=O)Nc2ccc(C(=O)O)c(O)c2)C1=O	n	n	n	n	n	n	x
Cc1cccc(C(=O)NCC(=O)OCC(=O)NC2CCCCCCC2)c1	n	n	n	n	n	n	x
CCOc1ccccc1N1CC(C(=O)Nc2cc(Cl)ccc2C)CC1=O (stereo not drawn)	n	n	n	n	n	n	x
COc1cc(-c2nc3n(n2)C(c2ccc(F)cc2)C2=C(CCCC2=O)N3)cc(OC)c1OC (stereo not drawn)	n	n	37	n	n	n	33
O=c1[nH]c(Nc2ccccn2)cc2ccccc12	n	n	n	n	n	n	x
O=C(/C=C/c1ccccc1F)N1CCN(c2ccccn2)CC1	n	n	n	n	n	n	x
